Measured values taken from PubChem BioAssay.
Calls of active or inactive are those of the source.

Columns and labels:
[1] = compound effects on lung adenocarcinoma cell viability – A549, calcein-AM fluorescence, 48 h, basal, profiling panel (AID 1162); conditions: higher = more signal
[2] = compound effects on differentiated 3T3-L1 adipocyte viability – cell-based, 3T3-L1 adipocytes, calcein-AM fluorescence, 48 h, basal, profiling panel (AID 1163); conditions: 3T3-L1 adipocytes viability, higher = more signal
[3] = compound effects on hepatocellular carcinoma cell viability – HepG2, calcein-AM fluorescence, 48 h, basal, profiling panel (AID 1164); conditions: higher = more signal
[4] = compound effects on multiple myeloma cell viability – MM1S, calcein-AM fluorescence, 48 h, basal, profiling panel (AID 1165); conditions: higher = more signal
[5] = calcein-AM signal in unstimulated myeloma cells – cell-based, calcein-AM fluorescence, 48 h, PK04 Diversity Set, profiling panel (AID 1166); conditions: RPMI8226 myeloma viability, higher = more signal;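 note: cells grown under basal conditions without added stimulus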
[6] = JC-1 mitochondrial signal, unstimulated HepG2 cells – cell-based, JC-1 fluorescence, 24 h, 100 nL compound, profiling panel (AID 1167); conditions: HepG2 mitochondrial potential, higher = more signal
[7] = JC-1 mitochondrial signal, unstimulated adipocytes – cell-based, JC-1 fluorescence, 3T3-L1 adipocytes, 24 h, 100 nL compound, profiling panel (AID 1168); conditions: JC-1 mitochondrial fluorescence, higher = more signal, called active from +8 up or from −8 down
[8] = JC-1 mitochondrial signal, unstimulated myeloma cells – cell-based, JC-1 fluorescence, RPMI8226, 24 h, 100 nL compound, profiling panel (AID 1169); conditions: JC-1 mitochondrial potential fluorescence, higher = more signal
[9] = JC-1 mitochondrial signal, unstimulated MM1S myeloma – cell-based, JC-1 fluorescence, 24 h, 100 nL compound, profiling panel (AID 1170); conditions: MM1S mitochondrial potential, higher = more signal
[10] = resazurin metabolic signal in A549 cells – cell-based, resazurin fluorescence, 24 h, PK04 Diversity Set, profiling panel (AID 1171); conditions: A549 viability, higher = more signal, called active from +8 up or from −8 down
Note: test concentration not given here.

SMILES	z-score [1]	z-score [2]	z-score [3]	z-score [4]	z-score [5]	z-score [6]	z-score [7]	z-score [8]	z-score [9]	z-score [10]
COC(=O)[C@@]1(Cc2ccccc2)[C@H]2c3cc(C(=O)N(C)C)n(CCc4ccc(O)c(OC)c4)c3C[C@H]2CN1C(=O)c1ccccc1	0.0634	-0.121	0.343	-1.32	-0.0242	-0.533	-0.9 (inactive)	-0.665	-0.241	0.641 (inactive)
COC(=O)C1=CC(CCCO)=CC(C2CC2)N(C)C=C1C(=O)OC (stereo not given)	2.6	0.435	1.45	0.828	2.02	0.63	-0.757 (inactive)	-0.225	-1.27	-0.951 (inactive)
CCOC(=O)C1=CC[C@@H](c2cccc(Cl)c2)N(S(=O)(=O)c2ccc(C)cc2)C1	-0.236	0.472	0.46	-1.14	-0.789	0.584	1.34 (inactive)	-0.043	-0.51	-0.617 (inactive)
COc1cc2c(cc1OC)CN(C(=O)[C@@H]1[C@H]3C(=O)O[C@H](c4ccccc4)[C@H](c4ccccc4)N3[C@H](c3ccc(OCCO)cc3)[C@@]13C(=O)Nc1ccccc13)CC2	1.47	1.04	1.35	0.48	0.834	-0.221	0.876 (inactive)	-0.592	-1.17	0.319 (inactive)
O=C(NCCCCCNC(=O)/C(Cc1ccccc1)=N/O)OCc1ccccc1	1.54	0.989	-0.756	-0.781	0.476	-0.348	0.627 (inactive)	0.567	-0.877	0.766 (inactive)
COc1cccc(/C=C/C=O)c1	0.482	-0.132	0.844	-1.38	-0.803	1.04	0.532 (inactive)	-0.109	-0.253	0.336 (inactive)
COCCOC(=O)N1C(=O)[C@@]2(c3cc(C#Cc4ccc(OC)cc4)ccc31)[C@H](C(=O)Nc1nc3ccccc3s1)[C@H]1C(=O)O[C@H](c3ccccc3)[C@H](c3ccccc3)N1[C@@H]2c1ccc(OCCO)cc1	-0.205	-0.106	-1.07	-1.59	-0.482	-3.17	2.92 (inactive)	-0.604	-1.44	-0.0799 (inactive)
COCCOC(=O)N1C(=O)[C@@]2(c3ccccc31)[C@H](C(=O)N1CCN(c3ncccn3)CC1)[C@H]1C(=O)O[C@H](c3ccccc3)[C@H](c3ccccc3)N1[C@@H]2c1ccc(O)cc1	-0.337	0.176	0.102	-1.41	-0.441	0.745	-0.107 (inactive)	0.263	0.0963	1.19 (inactive)
Cc1cc(C)c(C(O)C2C=CC3C(=O)NC(=O)C3N2Nc2ccc(Cl)cc2Cl)c(C)c1 (stereo not given)	-2.15	-0.22	-1.68	-3.52	-3.03	-2.65	-0.143 (inactive)	-1.02	-0.44	-1.59 (inactive)
[N-]=[N+]=Nc1ccccc1C[C@]1(C(N)=O)N=C(c2ccc(OCCCO)cc2)O[C@H]1c1ccccc1N=[N+]=[N-]	-1.47	1.32	-1.84	-2.29	-3.48	-1.04	-0.981 (inactive)	-1.21	-0.825	-1.36 (inactive)
O=C1OCC=C[C@H]2OC34C=CCN(Cn5nnc6ccccc65)C(=O)[C@H]3N(CCCO)C(=O)[C@@H]4[C@@H]12 (stereo not given in full)	-0.267	0.832	-0.64	0.266	0.0897	-0.541	0.904 (inactive)	-0.252	-1.33	-0.813 (inactive)
OCC1CC(c2ccccc2)=NO1 (stereo not given)	0.71	0.311	-0.0218	0.554	-0.676	0.883	-0.765 (inactive)	0.527	-0.201	0.281 (inactive)
COC(=O)[C@@]1(Cc2ccc(F)cc2)[C@H]2c3cc(C(=O)N4CCCC4)n(CCN4CNCC4=O)c3C[C@H]2CN1C(=O)c1ccccc1	-0.0823	1.32	-0.403	-0.0244	-1.67	2.44	-0.933 (inactive)	-0.452	-1.23	0.415 (inactive)
O=C1OCC=C[C@H]2OC34C=CCN(Cc5ccccc5)C(=O)[C@H]3N(CCCCCCO)C(=O)[C@@H]4[C@@H]12 (stereo not given in full)	0.131	0.98	-0.246	1.62	0.659	-0.1	-0.173 (inactive)	-0.822	-0.566	0.776 (inactive)
